Compound activity as filed in PubChem.
APE1 inh – qHTS Assay for Inhibitors of the Human Apurinic/apyrimidinic Endonuclease 1 (APE1); AID 2517, 2012; Potency, µM (doses to about 65.8 µM), actives largely listed as inhibitors; recombinant APE1, TAMRA/BHQ-2 abasic DNA cleavage fluorescence; actives 0.35% (n = 350,000); also: nearly all actives have a fitted effect of over 55% in size
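Endonuclease cleavage of a quenched abasic-site DNA duplex (50 nM) by APE1 (0.75 nM) was tracked by TAMRA dequenching. Compounds were preincubated with enzyme 15 min at room temperature; data normalized to buffer-only and DMSO wells plus NSC13755 control.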
FEN1 inhibitor – qHTS Assay for the Inhibitors of Human Flap endonuclease 1 (FEN1). P39748. Recombinant FEN1 flap cleavage, fluorescence, 15 min. Potency, µM (highest dose often 114 µM), actives largely listed as inhibitors. actives 0.35% (n = 390,000); also: nearly all actives have a fitted effect of over 65% in size
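In this screen, 50 nM flap DNA substrate was added to 10 nM FEN1 pretreated with compound for 15 min at room temperature; cleavage was followed with reads at 0 and 15 min, and Hill fitting gave concentration–response parameters.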
PI5P4K alpha inh – qHTS for Inhibitors of phosphatidylinositol 5-phosphate 4-kinase (PI5P4K); PI5P4Kalpha enzyme, ADP-Glo luminescence, 60 min; hits give low values; Phosphatidylinositol 5-phosphate 4-kinase type-2 alpha (Homo sapiens), P48426; actives 1.2% (n = 330,000); AID 652105, 2013; max response, %; active = max response of -50% or lower; inconclusive = between -30% and -50%; inactive = -30% or higher; also: value at the top dose of about 77 µM
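Quantitative HTS of the MLSMR library against PI5P4Kalpha with substrate. ATP added last at 5 microM final; room temperature, 60 minutes. Remaining ATP depleted, ADP converted and read as luminescence.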
BLM helicase inh – qHTS Assay for Inhibitors of Bloom's syndrome helicase (BLM). Potency, µM (doses to about 56.1 µM), hits mostly inhibitors. actives 0.2% (n = 350,000). recombinant BLM DNA unwinding, fluorescence dequenching; also: nearly all actives have a fitted effect of over 35% in size
RECQ1 inh-1 – qHTS Assay for Inhibitors of RecQ-Like Dna Helicase 1 (RECQ1). RECQ1 DNA unwinding, red fluorescence kinetic read. ATP-dependent DNA helicase Q1 (Homo sapiens), P46063. actives 0.54% (n = 240,000). Potency, µM (series often up to 57.3 µM), most hits filed as inhibitors; also: nearly all actives have a fitted effect of over 30% in size
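RECQ1T1 50 nM; forked duplex (20 bp + 30-nt ss tails) 200 nM, ATP 2 mM final; pH 8.0, 2 mM MgCl2, 2.5 ug/ml poly(dI-dC); 15 min compound preincubation; discontinuous kinetic read over 2 h at RT.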
KAT2A inh – qHTS Assay for Inhibitors of GCN5L2; AID 504327, 2011; Potency, µM (series often up to 58.9 µM), hits mostly inhibitors; GCN5L2 HAT assay, ThioGlo1 CoA-SH fluorescence; actives 0.21% (n = 390,000)
Target sequence (Q92830 whole entry, looked up): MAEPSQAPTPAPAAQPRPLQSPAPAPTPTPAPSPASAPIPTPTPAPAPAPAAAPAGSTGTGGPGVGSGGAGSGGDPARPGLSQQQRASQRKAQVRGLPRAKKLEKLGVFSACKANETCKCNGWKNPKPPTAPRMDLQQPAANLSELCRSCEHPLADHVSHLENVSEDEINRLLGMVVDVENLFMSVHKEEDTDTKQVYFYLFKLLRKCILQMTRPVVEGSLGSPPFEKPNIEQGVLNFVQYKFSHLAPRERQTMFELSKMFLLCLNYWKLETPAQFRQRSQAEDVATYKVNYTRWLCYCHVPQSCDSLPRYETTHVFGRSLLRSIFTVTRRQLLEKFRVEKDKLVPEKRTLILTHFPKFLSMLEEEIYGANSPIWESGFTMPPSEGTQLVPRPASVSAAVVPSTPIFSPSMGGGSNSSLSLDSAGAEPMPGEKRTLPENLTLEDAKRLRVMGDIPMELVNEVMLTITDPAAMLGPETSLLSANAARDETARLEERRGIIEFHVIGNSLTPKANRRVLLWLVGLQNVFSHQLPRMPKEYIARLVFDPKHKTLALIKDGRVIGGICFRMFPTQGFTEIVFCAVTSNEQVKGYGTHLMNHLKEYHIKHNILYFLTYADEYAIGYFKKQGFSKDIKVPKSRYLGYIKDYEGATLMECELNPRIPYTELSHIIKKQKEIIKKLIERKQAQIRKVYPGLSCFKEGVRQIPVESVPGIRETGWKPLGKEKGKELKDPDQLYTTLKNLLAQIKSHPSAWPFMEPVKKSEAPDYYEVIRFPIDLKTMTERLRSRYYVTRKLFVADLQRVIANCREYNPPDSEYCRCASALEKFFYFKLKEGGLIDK
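Preincubate 20nM GCN5L2 with compound 15 min, RT → add 50uM ThioGlo1 + 75uM H3(1-25) + 70uM acetyl-CoA → read fluorescence 0 and 20 min. Primary qHTS; fluorescent artifacts likely.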
RECQ1 inh conf – Confirmation qHTS Assay for Inhibitors of RecQ-Like Dna Helicase 1 (RECQ1); shares compounds with RECQ1 inh-1; RECQ1 helicase DNA unwinding, fluorescence; Potency, µM (titrated, usually from 229 µM), usual class: inhibitors; actives 28% (n = 610); AID 2708, 2010; also: nearly all actives have a fitted effect of over 45% in size
ADP FP counter – Counterscreen for RECQ1 Inhibitors: ADP Fluorescence Polarization Displacement Assay; shares compounds with RECQ1 inh-1; ADP fluorescence polarization displacement counterscreen; actives 27% (n = 530); Potency, µM (series often up to 228 µM), usual class: inhibitors; also: nearly all actives have a fitted effect of over 45% in size
RECQ1 inh-2 – Confirmation qHTS Assay for Inhibitors of RecQ-Like Dna Helicase 1 (RECQ1) - Round 2 Cherry Picks; shares compounds with RECQ1 inh-1; recombinant RECQ1 DNA unwinding, red fluorescence; Potency, µM (top dose mostly 119 µM), actives largely listed as inhibitors; actives 15% (n = 1,100); also: nearly all actives have a fitted effect of over 50% in size
Each line names hits and unclear results; the compound was inactive in the other large screens (follow-up assays come after a bar, where shown). In the library only some 1.5% were active in any assay of this set; here they are far more common. Unless noted, calls follow the shape of the dose curve; as a rule, active = well fitted curve in the direction sought with a large enough effect; inconclusive = small, poorly fitted or top-dose-only effect, or another doubt; inactive = no such curve, though single readings can be large; an effect the other way counts as inactive or inconclusive.

COc1ccc(-n2c(SCC(=O)Nc3nc(C)cs3)nnc2-c2ccoc2C)cc1	none | RECQ1 inh conf inactive | ADP FP counter inactive
Nc1c(C(=O)Nc2ccc(F)cc2)sc2nc(-c3ccco3)ccc12	APE1 inh inconclusive, RECQ1 inh-1 22µM | RECQ1 inh-2 inactive
CC[C@H](C)[C@H](NC(=O)[C@H](CC(C)C)NC(=O)[C@H](CO)NC(=O)[C@H](CCC(=O)O)NC(=O)[C@H](CC(C)C)NC(=O)[C@H](Cc1ccc(O)cc1)NC(=O)[C@H](CCCCN)NC(=O)[C@H](CCCCN)NC(=O)[C@H](C)NC(=O)[C@H](CO)NC(=O)[C@H](CC(C)C)NC(=O)[C@H](CCC(N)=O)NC(=O)CNC(=O)[C@H](CC(C)C)NC(=O)[C@H](CC(C)C)NC(=O)[C@H](CCCNC(=N)N)NC(=O)[C@H](CO)NC(=O)[C@H](Cc1ccccc1)NC(=O)[C@H](CC(=O)O)NC(=O)[C@H](CO)NC(=O)[C@@H](NC(=O)[C@H](Cc1ccccc1)NC(=O)[C@@H](NC(=O)CNC(=O)[C@H](CC(=O)O)NC(=O)[C@H](C)NC(=O)[C@@H](N)Cc1cnc[nH]1)C(C)C)[C@@H](C)O)C(N)=O	none (no result: FEN1 inhibitor, PI5P4K alpha inh)
COc1ccc2nc(NC(=O)c3cc(=O)c4cc(C)c(C)cc4o3)sc2c1	none (no result: APE1 inh, PI5P4K alpha inh, RECQ1 inh-1)
COC(=O)c1c(NC(=O)COC(=O)c2ccc(C)s2)sc2c1CCCCC2	none
CSc1nnc(-c2ccco2)c(-c2ccco2)n1	APE1 inh inconclusive, PI5P4K alpha inh inconclusive, BLM helicase inh inconclusive, RECQ1 inh-1 inconclusive, KAT2A inh inconclusive | RECQ1 inh-2 inactive
Cc1cc(=O)c2ccccc2n1Cc1ccccc1	none
O=S(=O)(c1cccc(-c2n[nH]c(=S)n2-c2ccccc2)c1)N1CCCC1	none (no result: FEN1 inhibitor, PI5P4K alpha inh, BLM helicase inh, RECQ1 inh-1, KAT2A inh)
O=C(NCCCCC(NC(=O)c1ccc([N+](=O)[O-])cc1)C(=O)O)c1ccc([N+](=O)[O-])cc1 (stereo not drawn)	none | RECQ1 inh conf inactive | ADP FP counter inactive
Cc1ccc(S(=O)(=O)CC(=O)c2ccccc2)cc1	RECQ1 inh-1 inconclusive
CCS(=O)(=O)NCc1ccc2c(c1)cc(C)n2C	none
COc1ccc(CNS(=O)(=O)c2ccc(OC)cc2)cc1	none
Cc1nn(Cc2c(Cl)cccc2Cl)c(C)c1C(=O)NCc1ccc(C)n1C	RECQ1 inh-1 inconclusive | RECQ1 inh-2 inactive
COc1ccc(C(CC(=O)N2CCCC2)c2c(OC)cc(OC)c3c(-c4ccccc4)cc(=O)oc23)cc1 (stereo not drawn)	APE1 inh 10µM, PI5P4K alpha inh inconclusive, BLM helicase inh inconclusive, RECQ1 inh-1 13µM | RECQ1 inh-2 20µM
COc1cc(/C=C2\SC(c3ccc(C)cc3)=NC2=O)cc(OC)c1O	FEN1 inhibitor inconclusive (no result: PI5P4K alpha inh)
CN1CCN(c2ccc(-c3cc(O)c4ncccc4c3)cc2)CC1	none (no result: FEN1 inhibitor, PI5P4K alpha inh, BLM helicase inh, RECQ1 inh-1)
Cc1c(C)c(C)c(/C=C/c2ccnc3ccccc23)c(C)c1C	none (no result: APE1 inh, PI5P4K alpha inh, BLM helicase inh, RECQ1 inh-1, KAT2A inh)
CC(=O)c1ccc(S(=O)(=O)Nc2ccc(-c3ccc4nnc(C)n4n3)cc2)cc1	APE1 inh inconclusive, PI5P4K alpha inh inconclusive, RECQ1 inh-1 inconclusive | RECQ1 inh-2 inconclusive
C/C(=N\NC(=O)c1cccc([N+](=O)[O-])c1)c1ccco1	none
CC(=O)OCCBr	none (no result: FEN1 inhibitor, PI5P4K alpha inh)
COc1ccccc1-c1nc(NCCN2CCOCC2)c2ccccc2n1	none (no result: FEN1 inhibitor, PI5P4K alpha inh)
Cc1cc(C(c2ccc(C)o2)c2ccc(C)o2)c(O)c([N+](=O)[O-])c1	none
Oc1ccc(COC2CCCC2)c2cccnc12	none (no result: FEN1 inhibitor, PI5P4K alpha inh, BLM helicase inh, RECQ1 inh-1)
Cc1[nH]c2ccccc2c1C(=O)COC(=O)c1ccccc1SCC(=O)N1CCCC1	none (no result: APE1 inh, PI5P4K alpha inh, BLM helicase inh, RECQ1 inh-1, KAT2A inh)
O=C(c1coc(=O)c(Br)c1)N1CCC(C(O)(c2ccccc2)c2ccccc2)CC1	none
O=C(Nc1c(Cl)cc([N+](=O)[O-])cc1Cl)c1cc(Cl)cc(Cl)c1O	none (no result: APE1 inh, PI5P4K alpha inh, BLM helicase inh, RECQ1 inh-1, KAT2A inh)
CCCCc1cc(=O)oc2cc(C)c(CN3CCCC3)c(O)c12	FEN1 inhibitor inconclusive, BLM helicase inh inconclusive, RECQ1 inh-1 13µM, KAT2A inh inconclusive (no result: PI5P4K alpha inh) | RECQ1 inh conf 20µM | ADP FP counter 50µM | RECQ1 inh-2 inconclusive
CCOC(=O)C(C)Oc1cccc2c(=O)n(CC(=O)NCc3ccc4c(c3)OCO4)ccc12 (stereo not drawn)	none | RECQ1 inh conf inactive | ADP FP counter inconclusive
O=c1[nH]c2cc(Cl)c(O)cc2o1	none (no result: FEN1 inhibitor, PI5P4K alpha inh)
CCOc1ccc2oc(-c3ccccc3)c(C(N)=O)c2c1	none (no result: RECQ1 inh-1)
COc1ccc(C=C2c3ccccc3C(=O)c3ccccc32)cc1O	APE1 inh inconclusive (no result: FEN1 inhibitor, PI5P4K alpha inh)
CCC(c1nnnn1Cc1ccco1)N(Cc1cc2cc(C)cc(C)c2[nH]c1=O)CC1CCCO1 (stereo not drawn)	PI5P4K alpha inh inconclusive, RECQ1 inh-1 inconclusive | RECQ1 inh-2 inactive
O=C(N/N=C/c1coc2ccccc2c1=O)c1ccccc1	PI5P4K alpha inh inconclusive
CC(C)(C)[C@@H](O)C(Cc1ccc(Cl)cc1)n1cncn1 (stereo partly drawn)	none (no result: FEN1 inhibitor, PI5P4K alpha inh)
C=C1C=C(C(F)F)n2ncc(C(=O)NCc3ccccc3C(F)(F)F)c2N1	none (no result: FEN1 inhibitor, PI5P4K alpha inh, BLM helicase inh, RECQ1 inh-1, KAT2A inh)
